Laboratory results reported in PubChem BioAssay AID624202 (National Center for Advancing Translational Sciences (NCATS), 2012).
Hit rate of the full screen: of about 380,000 compounds, about 4,000 (1.1%) were called active. Roughly 3% stayed inconclusive and do not appear here. The call rests on the fitted dose curve; in most records, active means well fitted activation curve with a large enough effect; inconclusive means small, poorly fitted or top-dose-only effect; inactive means no such curve, though single readings can be large or run the other way. This excerpt belongs to a sample that is enriched for actives.

Assay: qHTS Assay to Identify Small Molecule Activators of BRCA1 Expression; further: nearly all actives have a fitted effect of over 80% in size
Details: MCF7-BRCA1-FFLuc reporter, luminescence, 48 h; series mostly up to 46.1 µM; activation: at the top concentration
Method in brief: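 Cells: MCF7-BRCA1-FFLuc, 2000/well. Exposure: 48 h, 37 °C, 5% CO2. Read: luminescence, 15 min post-substrate. Controls: genistein 10 microM (maximal activation), DMSO (neutral).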
In the case of `CCOc1ccc(N2CC(C(=O)NCc3ccccn3)CC2=O)cc1` (stereo not given), the “activation” value was -0.452% (inactive).
With `CC(C)N(Cc1nnc(-c2ccc(Cl)cc2)o1)C(=O)C1=COCCO1` the “activation” value was 27% (inactive).
For `CCN(CC)/[N+]([O-])=N/OCOC(=O)Cc1c(C)n(C(=O)c2ccc(Cl)cc2)c2ccc(OC)cc12`, the “activation” value was -16% (inactive).
For `Cc1cc(C)c2nc(NC(=O)C3CCCO3)sc2c1` (stereo not given), the Potency was 15.8 µM (active).
In the case of `Cc1ccc(Cn2c(=O)n(CCCC(=O)NCc3ccccc3Cl)c(=O)c3ccccc32)cc1`, the “activation” value was 0% (inactive).
In the case of `CC1CCN(CC(=O)c2c[nH]c3ccccc23)CC1`, the “activation” value was 6.76% (inactive).
For `CCc1nn(CCCC(=O)NCc2ccccc2OC)c(=O)c2cc3occc3n12`, the “activation” value was 0.244% (inactive).
In the case of `N#Cc1ccc[n+](CC(=O)c2ccc(O)c(O)c2)c1`, the “activation” value was 16.7% (inactive).
For `COc1ccc2c(c1OC)C(=O)N(c1ccc(O)cc1)C2`, the Potency was 4.47 µM (active).
In the case of `O=C(Nc1cccnc1Cl)c1cc(-c2ccccc2O)on1`, the Potency was 8.91 µM (active).
In the case of `O=C(NC1CCCC1)C(=O)c1c[nH]c2ccccc12`, the Potency was 11.2 µM (active).
With `O=C(NCc1ccccc1Cl)C1CCCO1` (stereo not given) the “activation” value was 11.4% (inactive).
In the case of `CC(=O)c1ccc[n+](C(C)CCC(C)[n+]2cccc(C(C)=O)c2)c1` (stereo not given), the “activation” value was 16.4% (inactive).
For `O=C(c1ccco1)N(Cc1cccs1)c1ccc(O)cc1`, the “activation” value was 0% (inactive).
For `CCC(C(=O)Nc1cccc(Cl)c1C)n1nc(-c2ccc(C)cc2)ccc1=O` (stereo not given), the “activation” value was -24.6% (inactive).
For `Cc1ccc(OCC(=O)OCc2cc(=O)n3nc(C4CC4)sc3n2)cc1`, the “activation” value was 0% (inactive).
For `COc1cccc(C(=O)c2sc3nc(-c4ccccc4)cc(C(F)(F)F)c3c2N)c1`, the “activation” value was -16.2% (inactive).
For `CCCCC(CC)CNC(=O)C1CCN(S(=O)(=O)c2cccc3nsnc23)CC1` (stereo not given), the “activation” value was -6.65% (inactive).
In the case of `O=C(CCNC(=O)c1ccccc1)NN=Cc1ccc(Br)o1`, the “activation” value was -7.6% (inactive).
With `CCc1ccc(CNC(=O)c2cc3cc4ccc(OC)cc4nc3o2)cc1` the “activation” value was -7.1% (inactive).
With `c1ccc(-c2c[nH]c(-c3ccccc3)c2)cc1` the “activation” value was 41.4% (inactive).
In the case of `COc1ccc(-c2cc(C(F)(F)F)nc(SCC(=O)N(C)Cc3ccccc3)n2)cc1OC`, the “activation” value was -44.2% (inactive).
For `CCN(CC)C(=O)C1=C(C)N(Cc2ccc(OC)cc2)C(=O)C(CC(=O)NCc2ccco2)C1` (stereo not given), the “activation” value was -12.6% (inactive).
For `CCc1ccc(NC(=O)Cn2ncn3c(cc4ccccc43)c2=O)cc1`, the “activation” value was -0.0009% (inactive).
In the case of `O=C(Nc1cccc(Cl)c1N1CCOCC1)c1ccc2c(c1)OCCO2`, the “activation” value was 0.06% (inactive).
With `CC(=O)Nc1ccc(C=Cc2ccc([N+](=O)[O-])cc2)cc1` the Potency was 1.78 µM (active).
For `CCOC(=O)c1ccc(NC(=O)c2csc3c2CCCCC3)cc1`, the “activation” value was 34.8% (inactive).
With `Cc1ccc(OCc2cc(C(=O)N(C)CCn3ccnc3C)no2)cc1C` the “activation” value was 33.8% (inactive).
In the case of `O=C(Cc1ccc(F)cc1)N/N=C/c1ccc2c(c1)OCO2`, the Potency was 3.98 µM (active).
In the case of `CC1(C)C=Cc2c(ccc3c2OC[C@@H](c2ccc(O)cc2O)C3)O1`, the Potency was 11.2 µM (active).
In the case of `c1ccc(CCN2CN=C(Nc3nc4ccccc4o3)NC2)cc1`, the Potency was 7.94 µM (active).
In the case of `O=C(COc1ccccc1Cl)N1CCCCCCC1`, the “activation” value was 33.8% (inactive).
For `Cc1ccc(-c2nn3c(=O)cc(CN4CCN(S(=O)(=O)c5ccc(Cl)cc5)CC4)nc3s2)cc1`, the “activation” value was 8.18% (inactive).
For `OC[C@@H]1O[C@H](n2cnc3c(SCc4ccccc4)ncnc32)[C@H](O)[C@H]1O`, the “activation” value was 0% (inactive).
For `O=C(/C=C/c1ccccc1)N1CCN(Cc2cc(=O)n3nc(-c4ccccc4F)sc3n2)CC1`, the “activation” value was 0% (inactive).
For `COc1ccccc1C(=O)NC(=S)NC12CC3CC(CC(C3)C1)C2`, the “activation” value was -12.5% (inactive).
In the case of `Cc1c(C(=O)NCCCc2ccccc2)cccc1[N+](=O)[O-]`, the “activation” value was -6.52% (inactive).
For `O=C(COC(=O)c1ccco1)Nc1ccc(Cl)cn1`, the “activation” value was -5.28% (inactive).
For `O=C(Nc1ccccn1)C1CCN(S(=O)(=O)c2ccc3c(c2)OCCO3)CC1`, the “activation” value was 47.3% (inactive).
For `Cc1nc(-c2ccccc2)sc1C(=O)/C=C/N(C)C`, the Potency was 11.2 µM (active).
In the case of `CC(C)(C)OC(=O)NCCCCCC(=O)N/N=C/c1coc2ccccc2c1=O`, the Potency was 11.2 µM (active).
For `COc1cc(C(=O)Nc2ccc(OCc3cc(=O)n4cc(C)sc4n3)cc2)cc(OC)c1OC`, the “activation” value was 5.16% (inactive).
For `COc1ccc(CCNC(=O)CCc2c(C)nc3c(c(C)nn3-c3ccc(C)c(C)c3)c2C)c(OC)c1OC`, the “activation” value was 5.62% (inactive).
In the case of `COc1ccc(Cl)cc1N(C)C(=O)c1cc2c(=O)oc3ccc(C)cc3c2s1`, the “activation” value was 12.6% (inactive).
In the case of `O=C(CCn1c(=O)c2ccccc2n(Cc2ccc(Cl)cc2)c1=O)NCc1ccc2c(c1)OCO2`, the “activation” value was 6.66% (inactive).
With `COc1cccc(Nc2nc(N)c([N+](=O)[O-])c(NCc3ccco3)n2)c1` the “activation” value was 0.078% (inactive).
With `CCc1c(O)nc(SCC(=O)N2CCCCC2)n(-c2ccccc2C)c1=O` the “activation” value was 6.28% (inactive).
In the case of `CCCCOc1ccc(C(=O)NO)cc1`, the “activation” value was -15.2% (inactive).
With `CN(C)Cc1cn(-c2ccccc2)nc1-c1ccccc1` the “activation” value was 14.5% (inactive).
For `c1ccc(Cn2nnc3c(N4CCCCC4)ncnc32)cc1`, the “activation” value was 32% (inactive).
With `CCOC(=O)c1cccc(NC(=O)c2cc(S(=O)(=O)N3CCCC(C)C3)cn2C)c1` (stereo not given) the “activation” value was -55.3% (inactive).
For `O=C(Cn1c(=O)n(Cc2ccccc2)c(=O)c2sc3ccccc3c21)Nc1ccccc1F`, the “activation” value was 1.09% (inactive).
For `O=C(CSc1nc2ccccc2o1)N1CCN(c2ccccc2)CC1`, the “activation” value was -2.33% (inactive).
In the case of `O=C1O/C(=C\c2ccc(O)cc2)C(O)=C1c1ccc(O)cc1`, the “activation” value was 13.3% (inactive).
For `COc1cccc(Nc2ncccc2C(=O)O)c1`, the Potency was 11.2 µM (active).
For `COc1cccc2sc3cc(NCC[C@@H]4CCCN4C)ccc3c(=O)c12`, the Potency was 11.2 µM (active).
With `CC(C)CNC(=S)NNC(=O)c1ccccc1OC(F)F` the “activation” value was -0.636% (inactive).
In the case of `CCCN(CCC)C(=O)Cn1c(=O)n(-c2ccc(Cl)cc2)c(=O)c2c3c(sc21)CCCCC3`, the “activation” value was 0.395% (inactive).
With `CN1CCC[C@@H]1CCO[C@](C)(c1ccccc1)c1ccc(Cl)cc1` the “activation” value was 0% (inactive).
With `CN(C)c1ccc(C=Nc2ccc(/C=C/c3ccnc4ccccc34)cc2)cc1` the “activation” value was 8.08% (inactive).
In the case of `OCCNc1ncnc2oc(-c3ccco3)c(-c3ccco3)c12`, the “activation” value was -32.8% (inactive).
For `O=C(COc1cccc(-n2cnnn2)c1)NCCC1=CCCCC1`, the “activation” value was -2.75% (inactive).
With `CCN(CC)S(=O)(=O)c1ccc(C(=O)N=c2sc3cccc(OC)c3n2C)cc1` the “activation” value was 1.52% (inactive).
For `S=C(NCc1ccco1)Nc1ccc2c(c1)OCCO2`, the “activation” value was 39.2% (inactive).
In the case of `COc1ccccc1Cn1c(CO)nc2ccccc21`, the “activation” value was 0% (inactive).
In the case of `CC(=O)c1cccc(NC(=O)Nc2ccc(C)cc2)c1`, the Potency was 14.1 µM (active).
For `COc1ccc(NCCc2ccccn2)cc1`, the Potency was 12.6 µM (active).
For `COc1ccc(NC(=O)CCNS(=O)(=O)c2ccc3c(c2)CCCC(=O)N3)cc1Cl`, the “activation” value was 0% (inactive).
With `Cc1scc(C(=O)NNC(=S)NCC(C)C)c1C` the “activation” value was 2.45% (inactive).
In the case of `O=C(NC1CCCCC1)c1ccc2c(c1)N(Cc1ccc(Cl)cc1)C(=O)c1ccccc1S2=O` (stereo not given), the “activation” value was -29.4% (inactive).
For `Cc1cccc(NC(=O)c2nnn(CC(=O)Nc3ccc(C(C)C)cc3)c2N)c1C`, the “activation” value was 72.2% (inactive).
With `CCc1ccc(CNC(=O)c2cc3c(=O)n(CC)c4ccccc4c3s2)cc1` the “activation” value was -26.6% (inactive).
With `CC(=O)c1cc2c(cc1N)OCO2` the “activation” value was 16.3% (inactive).
With `COc1cccc(NC(=O)COc2cccnc2[N+](=O)[O-])c1` the “activation” value was 84.5% (inactive).
For `Cc1ccccc1-n1c(=O)c2ccccc2n(Cc2ccc(F)cc2)c1=O`, the “activation” value was 1.73% (inactive).
In the case of `COC(=O)/C=C/C(=O)NCc1ccco1`, the “activation” value was 7.24% (inactive).
With `CCOC(=O)c1c(C)[nH]c(C)c1S(=O)(=O)N(C)CC(=O)N1CCN(c2ccccc2)CC1` the “activation” value was 3.46% (inactive).
For `Cc1cccc(C(=O)OC(C)CN2CCCC2)c1` (stereo not given), the “activation” value was -7.76% (inactive).
For `Cc1ccc(NC(=O)Nc2ccccc2)c(Br)c1`, the Potency was 1.58 µM (active).
For `CCc1ccccc1OCC(=O)Nc1ccc2c(c1)OCCO2`, the “activation” value was 94.9% (inactive).
For `O=C(C1CCCN(S(=O)(=O)c2cccc3nonc23)C1)N1CCN(c2ccccc2F)CC1` (stereo not given), the “activation” value was 20% (inactive).
With `COc1ccc(/C=C/c2nnc(NC(=O)C(C)C)s2)cc1` the Potency was 3.98 µM (active).
With `CCOC(=O)c1oc2ccc(S(=O)(=O)n3nc(-c4ccccc4OC)cc3N)cc2c1C` the “activation” value was 4.41% (inactive).
For `CC(Sc1nncn1C)C(=O)NCCC1=CCCCC1` (stereo not given), the “activation” value was -7.87% (inactive).
In the case of `Cc1ccc(N2CCN(C(=O)CCc3c(C)nc4c(c3C)c(=O)n(C)c(=O)n4C)CC2)c(C)c1`, the “activation” value was -5.92% (inactive).
In the case of `O=C(Nc1cccc(F)c1)NC1CCCCCCC1`, the Potency was 3.55 µM (active).
With `O=C(CN1CCSCC1)N/N=C/c1ccc(F)cc1` the “activation” value was 5.61% (inactive).
For `CCOc1ccc(CCNC(=O)CN(c2ccc(C)cc2)S(=O)(=O)N(C)C)cc1OCC`, the “activation” value was -3.76% (inactive).
With `COc1cc(SC)ccc1C(=O)NCCOc1ccccc1Cl` the Potency was 7.94 µM (active).
In the case of `O=[N+]([O-])c1cccc(/C=N/Nc2ncc(Br)cn2)c1`, the Potency was 4.47 µM (active).
With `O=C(Nc1cccc(F)c1)[C@@H]1CCCN1` the “activation” value was -1.33% (inactive).
With `Cc1ccccc1-n1c(C)cc(/C=N/NC(=O)c2ccc(CN3CCOCC3)cc2)c1C` the “activation” value was -10.3% (inactive).
With `Brc1cccc[n+]1Cc1cccc(C[n+]2ccccc2Br)c1` the “activation” value was 9% (inactive).
For `COc1ccc(NC(=O)Nc2ccc3nsnc3c2)cc1`, the Potency was 2.51 µM (active).
With `CCc1ccccc1NC(=O)Cc1ccc(NC(=O)N2CCCCc3ccccc32)cc1` the “activation” value was 0% (inactive).
In the case of `O=C(CSc1nc2ccccc2o1)N/N=C/c1ccccc1C(=O)O`, the “activation” value was 30.4% (inactive).
For `CCn1c(SCC(=O)Nc2sc(C)c(C)c2C#N)nnc1C1CC1`, the “activation” value was 4.48% (inactive).
With `O=C(/C=C/c1cn(CC(O)CN2CCc3ccccc32)c2ccccc12)c1ccc(Br)cc1` (stereo not given) the “activation” value was -51.9% (inactive).
For `COc1ccccc1N1CCN(c2ncnc3onc(-c4ccc(F)cc4)c23)CC1`, the “activation” value was -0.976% (inactive).
In the case of `COc1ccccc1-c1c(C)nn2c(C)c(C(C)=O)cnc12`, the “activation” value was 0.312% (inactive).
For `C/C(Cc1ccccc1)=N\NC(=O)CNC(=O)c1ccc2c(c1)OCCO2`, the “activation” value was 21.3% (inactive).
In the case of `CCc1cccc(NC(=O)Cn2nc(CC)n3c(cc4cc(C)ccc43)c2=O)c1`, the “activation” value was -10.7% (inactive).
With `COc1ccc(-n2nnc(-c3nsc(NC(=O)c4ccc(C)c(C)c4)n3)c2C)cc1Cl` the “activation” value was -0.247% (inactive).
For `CC(NC(=S)Nc1ccc(OC(F)F)cc1)c1ccc(F)cc1` (stereo not given), the “activation” value was -27.5% (inactive).
In the case of `O=C(Nc1ccc(Cl)cn1)c1cnn2cccnc12`, the Potency was 6.31 µM (active).
